In experiment [1] the target is Cellular tumor antigen p53 (Homo sapiens) (UniProt P04637). The experiment is described as follows: Primary qHTS for small molecule compounds that upregulate eGFP-tagged delta133p53alpha (in N-terminal) cells. (AID 2060322). Also: nearly all actives have a fitted effect of over 75% in size. Also: potency is read from the fitted curve at half-maximal effect.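 As to activation: 0% = DMSO vehicle and 100% = reference activator.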 The settings on record: NCI-H358 eGFP-delta133p53alpha fluorescence, 24 h; activation: stronger effect = higher value. Put shortly:
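NCI-H358 cells pre-induced 24 h with 10 ng/ml doxycycline to express N-terminal eGFP-delta133p53alpha, then dosed 24 h at 37C without doxycycline; fixed, Hoechst-stained, GFP intensity by laser scanning cytometry, normalized to DMSO (0%) and 57.5 uM 5-azacytidine (100%).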
(In general: In qHTS, concentration-response curves come from the screen itself.)

Experiment [2] deals with Aldehyde dehydrogenase, mitochondrial (Homo sapiens) (UniProt P05091). The experiment is described as follows: qHTS for Inhibitors of the Aldehyde Dehydrogenase Family (ALDH2) Primary screen (AID 2061308).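 Also: plate controls were vehicle for no effect and reference inhibitor for full effect; nearly all actives have a fitted effect of over 55% in size.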 The settings on record: ALDH2 enzyme inhibition qHTS, 1536-well; series mostly up to 56 µM.
Experiment [3] has as its target Retinaldehyde dehydrogenase 3 (Homo sapiens) (UniProt P47895). The experiment is described as follows: qHTS for Inhibitors of the Aldehyde Dehydrogenase Family (ALDH1A3) Primary screen (AID 2061315).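 Also: plate controls were DMSO vehicle for no effect and reference inhibitor for full effect.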 The settings on record: ALDH inhibition qHTS; series mostly up to 56 µM.
A short description of experiment [4]: BET inhibitor-based combinations targeting novel dependencies in MECOM-rearranged (r) AML: SET-2 cell line (AID 2202231). Also: nearly all actives have a fitted effect of over 35% in size. Also: potency is read from the fitted curve at half-maximal effect.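 As to viability: plate controls were DMSO treated cells for no effect and wells without cells for full effect.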 The settings on record: SET-2 AML cells viability, CellTiter-Glo luminescence, 48 h; viability: stronger effect = lower value, concentration not given here. Put shortly:
(§1)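 500 cells/well; 11-pt dose curve; 48 h, standard incubator; CellTiter-Glo luminescence after 15 min RT; DMSO/empty-well normalization; AUC plus Z-AUC (mean-centered within each line).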
On the technique in general: ATP-based viability assays read luminescence as a measure of living cells.

Experiment [5] in a line: BET inhibitor-based combinations targeting novel dependencies in MECOM-rearranged (r) AML: OCI-AML3 cell line (AID 2202232). Also: nearly all actives have a fitted effect of over 35% in size. Also: potency is read from the fitted curve at half-maximal effect. The settings on record: CellTiter-Glo luminescence, 48 h; Potency: OCI-AML3 viability; series mostly up to 46 µM. Put shortly: as §1
Experiment [6] is described as follows: BET inhibitor-based combinations targeting novel dependencies in MECOM-rearranged (r) AML: MV-4-11 cell line (AID 2202233). Also: nearly all actives have a fitted effect of over 45% in size. Also: potency is read from the fitted curve at half-maximal effect. The settings on record: MV-4-11 AML viability, CellTiter-Glo luminescence, 48 h; series mostly up to 46 µM. In outline: (§2)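 Cells were plated at 500 per well and exposed to each drug across an 11-point dose range for 48 hr at standard incubator conditions. Viability was read by CellTiter-Glo luminescence, and activity was expressed as AUC and per-cell-line Z-transformed AUC.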

A short description of experiment [7]: BET inhibitor-based combinations targeting novel dependencies in MECOM-rearranged (r) AML: HNT-34 cell line (AID 2202234). Also: nearly all actives have a fitted effect of over 35% in size. Also: potency is read from the fitted curve at half-maximal effect. The settings on record: HNT-34 AML viability, CellTiter-Glo luminescence, 48 h; series mostly up to 46 µM. In outline:
as §2

A short description of experiment [8]: BET inhibitor-based combinations targeting novel dependencies in MECOM-rearranged (r) AML: AML-191 cell line (AID 2202236; also: nearly all actives have a fitted effect of over 35% in size; also: potency is read from the fitted curve at half-maximal effect). The settings on record: AML-191 viability, CellTiter-Glo luminescence, 48 h; series mostly up to 46 µM. In outline: as §1
A short description of experiment [9]: BET inhibitor-based combinations targeting novel dependencies in MECOM-rearranged (r) AML: AML-194 cell line (AID 2202237; also: nearly all actives have a fitted effect of over 40% in size; also: potency is read from the fitted curve at half-maximal effect). The settings on record: AML-194 (MECOM-r AML) viability, CellTiter-Glo, 48 h; series mostly up to 46 µM. In outline:
as §1

Experiment [10] can be described thus: BET inhibitor-based combinations targeting novel dependencies in MECOM-rearranged (r) AML: UCSD-AML1 cell line (AID 2202235). Also: nearly all actives have a fitted effect of over 40% in size. Also: potency is read from the fitted curve at half-maximal effect. The settings on record: UCSD-AML1 AML cells viability, CellTiter-Glo, 48 h; series mostly up to 46 µM. Put shortly:
as §2

Where “and” joins values, the source holds several entries; their conditions need not be identical. Equal entries are not always repeated. Records with an inconclusive call do not appear. A number with no mark means an inactive call. Calls of active or inactive are those of the source. Calls follow the shape of the dose curve; as a rule, active = well fitted curve in the direction sought with a large enough effect; inconclusive = small, poorly fitted or top-dose-only effect, or another doubt; inactive = no such curve, though single readings can be large; an effect the other way counts as inactive or inconclusive.

Cellular tumor antigen p53 (Homo sapiens), sequence (P04637 whole entry, looked up): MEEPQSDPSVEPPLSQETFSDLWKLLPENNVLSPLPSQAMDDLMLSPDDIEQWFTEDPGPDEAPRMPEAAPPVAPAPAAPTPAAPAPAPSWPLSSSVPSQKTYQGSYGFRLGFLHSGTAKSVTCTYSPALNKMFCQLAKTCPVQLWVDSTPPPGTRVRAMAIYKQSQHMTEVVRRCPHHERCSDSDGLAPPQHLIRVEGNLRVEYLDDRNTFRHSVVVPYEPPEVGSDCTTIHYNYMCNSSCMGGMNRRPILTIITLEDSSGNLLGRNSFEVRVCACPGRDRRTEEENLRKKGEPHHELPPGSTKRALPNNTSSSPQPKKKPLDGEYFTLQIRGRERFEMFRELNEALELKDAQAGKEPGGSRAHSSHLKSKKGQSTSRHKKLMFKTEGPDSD

For `CNC1CCC(N(Cc2cccc(-c3ccncc3)c2)C(=O)c2sc3ccccc3c2Cl)CC1` (centres undefined), the Potency is 24.3 µM (active) and 30.1 µM (active) in experiment [1]; 26.3 µM (active) in [4]; 18.6 µM (active) in experiment [5]; 16.6 µM (active) in [6]; 26.3 µM (active) in experiment [7]; 20.9 µM (active) in experiment [8]. In experiment [9], the Potency was 23.5 µM (active). For the same compound, the Potency entry in [2] and in [3] was “inactive” each time.

As to `CS(=O)(=O)c1ccc(C2=C(c3ccccc3)C(=O)OC2)cc1`, the activation in experiment [1] is -5.73%. Moreover, the Potency result in experiment [2], in experiment [3], in experiment [5], in experiment [6], in experiment [10] and in experiment [8] was “inactive” each time. Further, the Potency result in [9] was “inactive”. Moreover, in experiment [4], the viability is 95.1%.

With `C=CC(=O)Nc1cccc(Sc2nc(Nc3ccc(N4CCN(C)CC4)cc3)ncc2Cl)c1`, the Potency in [1] is 12 µM (active); in experiment [4] it was 11.8 µM (active); in experiment [5] it was 13.2 µM (active); in experiment [6] it was 2.95 µM (active); in experiment [10] it was 9.34 µM (active); in experiment [8], 10.5 µM (active). In [9], the Potency is 10.5 µM (active). Also, the Potency entry in [2] and in [3] was “inactive” throughout.

As for `Cc1ccccc1C(C(=O)NC1CCCCC1)N(C(=O)CNc1ccc(C#N)cc1)c1cccc(F)c1` (centres undefined), the activation in experiment [1] is 17.1% and 3.57%. For the same compound, the Potency entry in experiment [2], in experiment [3], in experiment [5], in [6], in experiment [7] and in experiment [8] was “inactive” throughout. The Potency result in experiment [9] is “inactive”. Also, the viability in experiment [4] is 109%.

In the case of `CNc1nccc(-c2cccnc2Oc2cc(C(=O)Nc3cccc(C(F)(F)F)c3)ccc2C)n1`, the activation in [1] is -0.576%. The Potency result in [2] and in [3] was “inactive” throughout. For the same compound, the Potency in experiment [4] was 16.6 µM (active); in experiment [5], 2.35 µM (active); in experiment [6], 2.95 µM (active); in experiment [10] it was 6.61 µM (active); in experiment [8], 6.61 µM (active); in experiment [9], 6.61 µM (active).

`CN1CCN(c2ccc(OC(F)(F)F)c(Nc3ncc4c(n3)-c3c(c(C(N)=O)nn3CCO)CC4)c2)CC1`: in experiment [1], the activation is 85.7%. Besides, the Potency result in experiment [2] and in [3] was “inactive” in each case. Moreover, the Potency was 0.186 µM (active) in [4]; 0.059 µM (active) in experiment [5]; 0.0934 µM (active) in experiment [6]; 0.118 µM (active) in experiment [10]; 0.132 µM (active) in experiment [8]; 0.332 µM (active) in experiment [9].

Broadly, the viability is a read-out of living cells in per cent, often relative to untreated cells.

For the origin of these results see PubChem BioAssay (NCATS).
